Experimental data as given in PubChem BioAssay (NCATS).
Records with an inconclusive call do not appear. The source made the active and inactive calls. Unless noted, the call rests on the fitted dose curve; in most records, active means well fitted curve in the direction sought with a large enough effect; inconclusive means small, poorly fitted or top-dose-only effect, or another doubt; inactive means no such curve, though single readings can be large; an effect the other way counts as inactive or inconclusive.

Assays:
[1] = molecular target: Cytochrome P450 3A4 (Homo sapiens) (UniProt P08684); assay: qHTS Assay for Inhibitors and Substrates of Cytochrome P450 3A4 (AID 884); further: nearly all actives have a fitted effect of over 50% in size; further: potency means the concentration at half of the fitted maximal effect
Method in brief: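 Luminescent readout of luciferin produced by CYP3A4 (20 nM) dealkylation of Luciferin-PPXE, 25 uM (its KM). NADPH-driven reaction ran 60 min at RT after 10 min compound preincubation; data scaled to 57 uM ketoconazole as 100% inhibition.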

[2] = molecular target: Ubiquitin carboxyl-terminal hydrolase 1 (Homo sapiens) (UniProt O94782); assay: Inhibitors of USP1/UAF1: Pilot qHTS (AID 504865);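 further: rhodamine fluorescence freed from ubiquitin-rhodamine substrate followed over time; top concentration of the series differs between compounds; on the % scale 0 is the no-effect control and ±100 the full control effect; nearly all actives have a fitted effect of over 35% in size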
Method in brief: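 USP1/UAF1 complex at 1 nM preincubated 15 min at room temperature with compound, then Ub-Rho substrate added at 150 nM final. Fluorescence (480/540 nm) read kinetically in 50 mM HEPES pH 7.8, 0.5 mM EDTA, 1 mM TCEP, 0.1 mg/ml BSA, 0.01% Tween-20.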

[3] = molecular target: DNA dC->dU-editing enzyme APOBEC-3G (Homo sapiens) (UniProt Q9HC16); assay: qHTS for inhibitors of Vif-A3G interactions: Validation (AID 588379); further: 0% is about no effect
Method in brief: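 Yellow fluorescence (Ex 488, Em 500-530) of Vif-coexpressing HeLa A3G-eYFP cells, scanned by Acumen cytometer, reports blocked A3G degradation. Cells plated at 700/well overnight at 37 deg C before compound addition, then a further overnight compound incubation at 37 deg C.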

[4] = molecular target: Rap guanine nucleotide exchange factor 3 (Homo sapiens) (UniProt O95398); assay: Confirmatory qHTS for agonist of cAMP-regulated guanine nucleotide exchange factor 3 (EPAC1) (AID 1645881);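 further: EPAC1 catalysed release of BODIPY-GDP from Rap1B seen as fluorescence loss; 100% = effect of cAMP agonist control; nearly all actives have a fitted effect of over 75% in size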
[5] = molecular target: Rap guanine nucleotide exchange factor 4 (Homo sapiens) (UniProt Q8WZA2); assay: Confirmatory qHTS for agonist of cAMP-regulated guanine nucleotide exchange factor 4 (EPAC2) (AID 1645884);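 further: nucleotide exchange releases bodipy-GDP from Rap1 and this lowers its fluorescence; on the % scale 0 is the no-effect control and ±100 the full control effect; nearly all actives have a fitted effect of over 65% in size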
[6] = molecular target: Rap guanine nucleotide exchange factor 4 (Homo sapiens) (UniProt Q8WZA2); assay: Confirmatory qHTS for antagonist of cAMP-regulated guanine nucleotide exchange factor 4 (EPAC2) (AID 1645885); further: nearly all actives have a fitted effect of over 25% in size; further: potency means the concentration at half of the fitted maximal effect
[7] = molecular target: Rap guanine nucleotide exchange factor 3 (Homo sapiens) (UniProt O95398); assay: Counterscreen qHTS for antagonist of cAMP-regulated guanine nucleotide exchange factor 3 (EPAC1) (AID 1645888);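 further: fluorescence loss as bound BODIPY-GDP is released from Rap1B; % of control where 0% means no effect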
Method in brief: (§1)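 Measured: fluorescence of BODIPY-GDP bound to Rap1B, which falls as exchange proceeds. Conditions include 50 uM competing GDP, 5 and 30 min reads, and a later cAMP challenge for antagonist detection.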

[8] = molecular target: Rap guanine nucleotide exchange factor 3 (Homo sapiens) (UniProt O95398); assay: Counterscreen qHTS for agonist of cAMP-regulated guanine nucleotide exchange factor 3 (EPAC1) (AID 1645889); further: % of control where 0% means no effect; nearly all actives have a fitted effect of over 40% in size
Method in brief: as §1

[9] = molecular target: Cytochrome P450 3A4 (Homo sapiens) (UniProt P08684); assay: qHTS Assay for Activators of Cytochrome P450 3A4 (AID 885); further: nearly all actives have a fitted effect of over 65% in size
Method in brief: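 Luminescent readout of luciferin formed from 25 uM Luciferin-PPXE (KM level) by 20 nM CYP3A4 in 200 mM KPO4, with 60 min NADPH-driven reaction at room temperature after 10 min compound exposure. Ketoconazole (57 uM) defined 100% inhibition.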

[10] = Confirmation and Secondary Assay for Modulators of Hemoglobin Beta Chain Splicing at IVS2 654 locus (AID 910);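 further: per-well total GFP intensity by laser scanning cytometry after 2-day treatment; % of control where 0% means no effect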
Method in brief: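 HeLa cells stably carrying EGFP interrupted by mutant beta-globin IVS2-654 intron (CMV-driven) were treated with compound for 2 days at 37C; corrected splicing was scored as total peak GFP intensity per well (488 nm excitation, 500-520 nm emission).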

[11] = AP1 Signaling Pathway (AID 357; active means well fitted curve in either direction with a large enough effect, not every such curve was filed as active;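 further: ME-180 reporter cells stimulated with EGF at its EC50 level; on the % scale 0 is the no-effect control and ±100 the full control effect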)
Method in brief: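 Titration-series screen for positive or negative modulators of EC50 EGF-induced signaling in ME-180 cells carrying an AP-1-driven beta-lactamase reporter. After 5 hours at 37 degrees Celsius, CCF4 460nm/530nm emission ratio gave %Activity; AC50 values derived.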

[12] = molecular target: Cytochrome P450 1A2 (Homo sapiens) (UniProt P05177); assay: p450-cyp1a2 (AID 410; calls by dose curve;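 further: -100% = full effect of reference inhibitor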)
Method in brief: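 20nM CYP1A2, 100uM Luciferin-ME (=Km), 100mM KPO4; cpd 10 min RT; +NADPH regen, 60 min RT; stop/detect 20 min; luminescence. Normalized to furafylline 57 uM = full inhibition.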

[13] = NFAT Signaling Pathway (AID 444; active means well fitted curve in either direction with a large enough effect, not every such curve was filed as active;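 further: carbachol stimulus at about its EC50 of 1 µM final; on the % scale 0 is the no-effect control and ±100 the full control effect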); conditions: Jurkat NFAT-bla M1, carbachol, beta-lactamase ratio, 5 h; at 17.2 µM (top of the series) unless noted
Method in brief: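 Jurkat cells carrying an NFAT-driven β-lactamase reporter and co-transfected muscarinic M1 receptor were treated with compound plus carbachol (1 uM final, an EC50 level) for 5 h at 37 °C. CCF4 loading followed for 1 h at RT; 460/530 nm ratio gave %activity.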

[14] = Stat Signaling Pathway (AID 446; active means well fitted curve in either direction with a large enough effect, not every such curve was filed as active;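 further: ME-180 cervical cancer cells given 40 pM IL-6 alongside compound; SIE-controlled beta-lactamase reporter measured as 460/530 nm FRET emission ratio; on the % scale 0 is the no-effect control and ±100 the full control effect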)
Method in brief: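 FRET read-out (405 nm excitation, 460/530 nm emission) of a beta-lactamase reporter under a STAT-inducible element in ME-180 cervical carcinoma cells. Cells with compound receive 40 pM IL-6 for 5 h. Values are normalised to AC90 stimulation and AC90 JAK-inhibitor controls.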

[15] = molecular target: Glucocorticoid receptor (Homo sapiens) (UniProt P04150); assay: GR-GFP Redistribution (AID 450;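 active means compounds whose dose series gives a full or clear partial fitted curve of increased nuclear translocation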; further: potency means the concentration at half of the fitted maximal effect); conditions: U2OS GR-GFP nuclear translocation, laser cytometry, 2 h
[16] = molecular target: Glucocorticoid receptor (Homo sapiens) (UniProt P04150); assay: GR-EFC Redistribution (AID 451; calls by dose curve; further: potency means the concentration at half of the fitted maximal effect); conditions: CHO-K1 GR-EFC translocation, beta-gal luminescence, 2 h
Method in brief: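 CHO-K1 cells stably expressing nuclear-localized β-gal enzyme acceptor and GR fused C-terminally to the enzyme donor fragment; ligand-driven nuclear translocation restores β-gal by complementation. Compounds titrated up to 46 uM final, 2 h at 37 °C; luminescence read.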

[17] = molecular target: Mitogen-activated protein kinase 10 (Mus musculus) (UniProt Q61831); assay: JNK3 AlphaScreen Assay (AID 530; active means well fitted curve in either direction with a large enough effect, not every such curve was filed as active;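 further: kinase came from lysate of stimulated human HepG2 cells; signal reports phosphorylation of biotinylated GST-cJun 1-79 at Ser73 with 10 µM ATP; on the % scale 0 is the no-effect control and ±100 the full control effect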)
Method in brief: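 Biotinylated GST-cJun(1-79) served as substrate for JNK3 in HepG2 lysates stimulated with IL-1beta and TNF-alpha. ATP was 10 uM final, pH 7.6. Ser73 phosphorylation was quantified by AlphaScreen (680 nm excitation).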

[18] = molecular target: 3',5'-cyclic-AMP phosphodiesterase 4B (Homo sapiens) (UniProt Q07343); assay: qHTS Assay for Inhibitors of PDE-IV (AID 607; active means well fitted activation curve with a large enough effect in the main read-out, with a control signal flat, not every such curve was filed as active; further: % of control where 0% means no effect)
Method in brief: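 Cell-based read-out of cAMP via a modified cyclic nucleotide-gated channel and membrane potential dye (535/590 nm) in HEK293 cells expressing PDE4 endogenously. Compounds tested up to 22.9 uM final; 100 uM RO 20-1724 reference.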

Sequence of Rap guanine nucleotide exchange factor 4 (Homo sapiens) (Q8WZA2 whole entry, looked up): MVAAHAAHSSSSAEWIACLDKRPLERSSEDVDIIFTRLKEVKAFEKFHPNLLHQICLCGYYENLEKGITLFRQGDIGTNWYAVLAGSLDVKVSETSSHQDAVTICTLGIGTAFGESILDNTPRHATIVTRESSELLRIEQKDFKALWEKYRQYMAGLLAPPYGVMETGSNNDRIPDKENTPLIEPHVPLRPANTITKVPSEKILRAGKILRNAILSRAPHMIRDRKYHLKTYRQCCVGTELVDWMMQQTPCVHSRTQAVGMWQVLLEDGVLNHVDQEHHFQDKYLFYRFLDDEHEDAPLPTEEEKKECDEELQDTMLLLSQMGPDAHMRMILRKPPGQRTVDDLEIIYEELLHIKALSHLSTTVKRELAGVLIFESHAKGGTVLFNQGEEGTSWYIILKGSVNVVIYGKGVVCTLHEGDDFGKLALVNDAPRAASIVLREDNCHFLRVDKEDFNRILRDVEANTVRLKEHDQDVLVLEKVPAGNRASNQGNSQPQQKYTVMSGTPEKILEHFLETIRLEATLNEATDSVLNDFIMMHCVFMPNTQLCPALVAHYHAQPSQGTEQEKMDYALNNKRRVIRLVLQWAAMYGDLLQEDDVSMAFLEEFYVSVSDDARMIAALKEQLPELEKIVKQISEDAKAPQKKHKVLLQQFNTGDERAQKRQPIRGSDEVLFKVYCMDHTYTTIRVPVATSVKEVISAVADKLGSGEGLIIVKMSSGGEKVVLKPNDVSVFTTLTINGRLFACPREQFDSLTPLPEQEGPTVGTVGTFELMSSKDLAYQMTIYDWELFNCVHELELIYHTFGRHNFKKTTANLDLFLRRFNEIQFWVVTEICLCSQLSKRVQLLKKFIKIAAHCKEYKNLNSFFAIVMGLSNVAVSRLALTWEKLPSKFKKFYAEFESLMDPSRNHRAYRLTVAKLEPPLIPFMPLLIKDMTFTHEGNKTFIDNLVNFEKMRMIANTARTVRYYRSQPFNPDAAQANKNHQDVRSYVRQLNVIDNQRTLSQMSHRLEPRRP
Sequence of Cytochrome P450 3A4 (Homo sapiens) (P08684 whole entry, looked up): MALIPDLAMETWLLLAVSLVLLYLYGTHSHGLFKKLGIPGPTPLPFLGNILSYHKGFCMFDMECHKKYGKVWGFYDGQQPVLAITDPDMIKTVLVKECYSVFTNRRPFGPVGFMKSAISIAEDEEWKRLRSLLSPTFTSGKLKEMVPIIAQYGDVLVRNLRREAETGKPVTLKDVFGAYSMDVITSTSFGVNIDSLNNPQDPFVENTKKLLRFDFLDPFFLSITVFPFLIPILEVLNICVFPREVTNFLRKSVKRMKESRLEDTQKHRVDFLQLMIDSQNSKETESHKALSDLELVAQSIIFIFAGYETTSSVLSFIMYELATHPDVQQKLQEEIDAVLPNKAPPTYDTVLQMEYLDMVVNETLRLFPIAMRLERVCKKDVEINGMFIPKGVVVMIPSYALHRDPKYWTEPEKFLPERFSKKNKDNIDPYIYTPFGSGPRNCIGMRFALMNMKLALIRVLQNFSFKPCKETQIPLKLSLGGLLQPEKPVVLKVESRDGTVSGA
Sequence of Rap guanine nucleotide exchange factor 3 (Homo sapiens) (O95398 whole entry, looked up): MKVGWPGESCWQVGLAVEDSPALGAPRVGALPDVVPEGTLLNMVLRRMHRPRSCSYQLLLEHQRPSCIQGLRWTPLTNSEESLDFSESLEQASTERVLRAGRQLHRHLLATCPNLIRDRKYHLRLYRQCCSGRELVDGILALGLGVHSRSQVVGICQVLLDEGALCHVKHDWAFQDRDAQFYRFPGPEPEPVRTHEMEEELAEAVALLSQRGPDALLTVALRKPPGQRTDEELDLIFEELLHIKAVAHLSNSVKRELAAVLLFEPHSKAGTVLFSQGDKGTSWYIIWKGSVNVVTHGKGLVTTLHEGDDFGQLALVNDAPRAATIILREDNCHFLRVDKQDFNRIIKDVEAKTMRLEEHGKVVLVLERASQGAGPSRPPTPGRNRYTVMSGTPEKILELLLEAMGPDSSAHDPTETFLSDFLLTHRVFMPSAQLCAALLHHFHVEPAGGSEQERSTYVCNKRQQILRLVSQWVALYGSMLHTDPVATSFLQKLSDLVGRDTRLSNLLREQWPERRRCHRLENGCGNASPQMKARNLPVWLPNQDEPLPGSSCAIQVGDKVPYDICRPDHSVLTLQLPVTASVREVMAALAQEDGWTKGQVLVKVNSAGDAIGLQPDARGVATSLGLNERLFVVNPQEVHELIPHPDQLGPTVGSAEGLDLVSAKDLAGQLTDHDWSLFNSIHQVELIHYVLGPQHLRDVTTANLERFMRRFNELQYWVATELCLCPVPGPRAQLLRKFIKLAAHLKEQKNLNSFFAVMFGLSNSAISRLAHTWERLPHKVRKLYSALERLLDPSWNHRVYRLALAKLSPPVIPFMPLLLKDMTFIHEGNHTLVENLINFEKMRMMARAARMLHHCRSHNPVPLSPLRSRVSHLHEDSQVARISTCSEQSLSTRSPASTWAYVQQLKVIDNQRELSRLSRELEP
Sequence of Ubiquitin carboxyl-terminal hydrolase 1 (Homo sapiens) (O94782 whole entry, looked up): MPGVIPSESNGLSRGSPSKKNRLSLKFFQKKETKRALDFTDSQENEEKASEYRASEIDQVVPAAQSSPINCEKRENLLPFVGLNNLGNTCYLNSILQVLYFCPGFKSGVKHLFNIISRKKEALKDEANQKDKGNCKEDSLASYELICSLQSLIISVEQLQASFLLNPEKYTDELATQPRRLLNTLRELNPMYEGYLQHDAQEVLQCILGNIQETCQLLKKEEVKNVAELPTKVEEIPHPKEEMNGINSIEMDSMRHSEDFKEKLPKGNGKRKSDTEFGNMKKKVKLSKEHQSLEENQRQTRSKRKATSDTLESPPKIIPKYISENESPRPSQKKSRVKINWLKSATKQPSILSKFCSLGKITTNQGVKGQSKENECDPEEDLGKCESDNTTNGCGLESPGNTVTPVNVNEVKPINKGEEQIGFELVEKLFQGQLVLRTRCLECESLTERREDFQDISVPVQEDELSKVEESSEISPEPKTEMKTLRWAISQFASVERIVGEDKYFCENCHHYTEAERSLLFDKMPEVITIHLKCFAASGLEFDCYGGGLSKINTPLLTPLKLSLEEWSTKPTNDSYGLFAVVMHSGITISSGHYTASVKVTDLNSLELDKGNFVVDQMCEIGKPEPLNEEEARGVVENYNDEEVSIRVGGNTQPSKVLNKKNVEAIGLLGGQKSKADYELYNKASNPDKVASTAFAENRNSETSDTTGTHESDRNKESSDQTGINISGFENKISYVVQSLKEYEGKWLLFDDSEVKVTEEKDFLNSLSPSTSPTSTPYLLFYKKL
Sequence of Glucocorticoid receptor (Homo sapiens) (P04150 whole entry, looked up, the tested form may be a part): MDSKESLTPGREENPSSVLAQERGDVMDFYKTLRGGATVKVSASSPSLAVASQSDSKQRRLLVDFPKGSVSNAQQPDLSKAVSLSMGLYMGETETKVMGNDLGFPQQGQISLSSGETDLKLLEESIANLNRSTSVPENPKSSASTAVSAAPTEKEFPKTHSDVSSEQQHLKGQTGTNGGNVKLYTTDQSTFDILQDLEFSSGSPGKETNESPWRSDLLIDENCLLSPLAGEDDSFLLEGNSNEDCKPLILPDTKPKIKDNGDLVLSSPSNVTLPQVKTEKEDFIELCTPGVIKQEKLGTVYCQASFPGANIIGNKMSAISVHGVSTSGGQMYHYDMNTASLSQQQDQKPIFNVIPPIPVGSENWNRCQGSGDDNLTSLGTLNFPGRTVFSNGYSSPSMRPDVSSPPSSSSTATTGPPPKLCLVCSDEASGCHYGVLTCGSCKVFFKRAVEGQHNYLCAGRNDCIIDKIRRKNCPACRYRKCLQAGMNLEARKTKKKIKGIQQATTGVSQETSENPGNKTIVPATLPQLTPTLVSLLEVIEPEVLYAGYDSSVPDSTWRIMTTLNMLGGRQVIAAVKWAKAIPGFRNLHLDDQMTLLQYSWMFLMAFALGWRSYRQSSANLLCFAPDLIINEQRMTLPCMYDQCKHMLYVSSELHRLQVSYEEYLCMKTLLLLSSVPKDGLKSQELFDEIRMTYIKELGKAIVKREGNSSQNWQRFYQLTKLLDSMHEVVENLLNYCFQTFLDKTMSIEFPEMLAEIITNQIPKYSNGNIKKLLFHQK
Sequence of 3',5'-cyclic-AMP phosphodiesterase 4B (Homo sapiens) (Q07343 whole entry, looked up): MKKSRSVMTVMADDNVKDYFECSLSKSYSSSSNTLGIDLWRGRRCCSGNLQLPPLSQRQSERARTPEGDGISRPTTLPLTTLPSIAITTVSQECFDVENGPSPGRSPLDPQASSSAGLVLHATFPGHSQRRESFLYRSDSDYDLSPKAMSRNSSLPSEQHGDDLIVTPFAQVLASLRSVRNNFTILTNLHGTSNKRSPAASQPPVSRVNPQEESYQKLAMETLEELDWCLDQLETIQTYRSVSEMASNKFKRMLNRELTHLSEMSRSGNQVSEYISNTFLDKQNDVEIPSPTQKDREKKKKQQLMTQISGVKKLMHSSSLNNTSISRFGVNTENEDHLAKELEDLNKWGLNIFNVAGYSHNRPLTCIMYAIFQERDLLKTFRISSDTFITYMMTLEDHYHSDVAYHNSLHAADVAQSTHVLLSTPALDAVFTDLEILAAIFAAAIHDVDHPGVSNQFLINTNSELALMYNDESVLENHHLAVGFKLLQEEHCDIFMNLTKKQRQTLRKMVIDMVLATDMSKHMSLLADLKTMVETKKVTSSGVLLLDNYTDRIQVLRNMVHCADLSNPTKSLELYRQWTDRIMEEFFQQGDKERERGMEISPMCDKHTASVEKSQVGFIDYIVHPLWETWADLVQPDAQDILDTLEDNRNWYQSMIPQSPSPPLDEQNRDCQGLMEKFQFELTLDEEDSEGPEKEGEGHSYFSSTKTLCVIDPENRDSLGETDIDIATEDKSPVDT

O=c1[nH]c(=O)n([C@@H]2O[C@H](CO)[C@@H](O)[C@H]2O)cc1F
inactive: Potency [1] | Potency [2] | outcome [3]

CCCOc1ccccc1Cn1c(=O)oc2ccccc21
active: Potency [6] 9.53 µM
inactive: Potency [4] | Potency [5] | Potency [7] | Potency [8]

COc1cc2c(cc1OC)Cc1cc(OC)c(OC)cc1Cc1cc(OC)c(OC)cc1C2
active: Potency [1] 12.6 µM
inactive: Potency [9] | Potency [10] | Potency [2]

CCCCSc1nc2c(c(=O)n1CC)SC(C)C2 (stereo unspecified)
inactive: Potency [4] | activation [5] -4.2% [at 17.1 µM, percent relative to cAMP agonist control] | Potency [6] | activity change, negative = inhibition [7] 2.79% [at 30.8 µM] | activation [8] 5.23% [at 30.8 µM]

CC(C)(C)CC(C)(C)c1ccc(OCOCCOCCO)c(Cc2cc(C(C)(C)CC(C)(C)C)cc(Cc3cc(C(C)(C)CC(C)(C)C)ccc3OCOCCOCCO)c2OCOCCOCCO)c1
inactive: outcome [11] | Potency [12] | activity change, negative = inhibition [13] -20.3% | outcome [14] | Potency [15] > 20.6 µM | Potency [16] > 20.6 µM | Potency [17] | outcome [18] | Potency [9]
